This note sets out measurements from the supplement of paper PMC6555819.

The subject of this assay is VDR:RXRa (NR concentration 270 nM, RXRa partner concentration 90 nM). The assay can be described thus: PBM binding z-score (relative to random genomic background probes); higher = stronger binding; sequences stand for … in GC…GCGATTGACAGCGTAGAATGAAGG
As to the method:
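Protein-binding microarray (Agilent 4x180K custom design, double-stranded 60-nt probes: 5' GC cap, 34-nt variable region, 24-nt constant primer region; full probe sequence given). Purified or IVT nuclear receptor:RXRα heterodimers (3:1 NR:RXRα, mostly 270:90 nM) or homodimers were incubated for 1 h in PBS with 2% milk and no ligand, then detected with Alexa488 antibodies. Fluorescence from o1-orientation probes (~5 replicates averaged) was converted to z-scores against 500 random hg19 background probes. Variable regions are seed direct-repeat (DR0–DR5) sites, all their single-nucleotide variants and half-site ablations.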
Turning to GCGACTGGGGCAAAGCAAGTTACCATAAGGTTGG, the PBM binding z-score was -0.206. Regarding GGAACGAGGGCACGTTGATAGCAGAGTTTGATGG, the PBM binding z-score came out at 0.909. To GCTGCTAGGTCAGGTTGGTCAGCTGACGGGTACG belongs 0.533. The value for AATACAGGGTCATGGTAGGCCAGAGTACGCACAG was 4.95. On to GCATATAGGTAATACAAGGTGAAAGGCCGATTGT, for which the PBM binding z-score came out at 0.402. The value for TTACCAAAGTGAGCTGAGGTCGTTGATCCAACTC was 1.84. Consider AGAATGAGGTTATACGTAGATCACGGAAGAAAGT, for which the PBM binding z-score was 1.61. The value for TCATATATGTAAATGCTAGGTGAAAGTCCGATCT was 0.934. The sequence TCTCGGAGGACACGAAAGGTCGGAGCTCGACATC had a PBM binding z-score of 1.08. AGAATGAGGTTACTAAGATCAGGGAATTGCGGTC came in with a PBM binding z-score of 1.42. Turning to TCTTGTACATCAGCAGGTTAAGAAAGCTGGCCAA, the PBM binding z-score was 0.622. CCTTACGGGTCACTCCGGGTTATAGCATCGGAGT displayed a PBM binding z-score of 4.18. To GGAACGAGGGAAAAGTTGATAGCATCTGTCGACG belongs -0.649. The sequence TGTAGCAGGCCAGAGGGTCACTCAAGAGGTACGG yielded a PBM binding z-score of 1.46.

The sequence CCTAGCAGGCCAATCAGGGTCACTCAAGGCTTGA came in with a PBM binding z-score of 3.66. The sequence CAAACTAGGTCAAGAAAGGTCAAAGTCGAATGAC registered a PBM binding z-score of 6.44. The value for GCAGACAGGTGAAAGGCAGGTAACTCAGGGTGGC was -0.303. As to CCGACTGGGGCATAAAGGTTACCATACCATCCGG, the PBM binding z-score is 1.4. In turn, TCGAGTAGGTTAGTGGCATTCAGAATGGCGTCGA had a PBM binding z-score of -0.261. TCGAGTAGGTTAGGGGCATGCAGAATGGCGTCGA registered a PBM binding z-score of 0.195. To CCGACTGGGGCATAAGTTTACCATAAGCCAGCCC belongs -0.462. Regarding TAGCCTAGGCCATTGGGCCAGTATAGTACGCATC, the PBM binding z-score is -0.626.

The sequence CCTACTGGGCCATCAGGTCATCGATATCAACGTT yielded a PBM binding z-score of 1.77. For GCTGCTAGGTCAACTGATGGTCAGTTAAAGCTCG, the PBM binding z-score was 1.85. GCTAGCAGGCCATTTGAGTCACTCAATGACGGGC registered a PBM binding z-score of -0.568. On to TCTTGAAGATCAGCAGGTTAAGAAAGCTGGCCAA, for which the PBM binding z-score stood at 0.374.

In turn, GCTGCTAGGTCAACTGATTGTCAGCTAAAGCTCG had a PBM binding z-score of 1.14. Sequence AGAATGAGGTTACCAAATATCAGGGAAACGCTTG displayed a PBM binding z-score of 1.34. Turning to CCTACTGGGCGAAAGGTCATTGATTCCAATGCTC, the PBM binding z-score was 4.43. In the case of ATCGAAAGGTCGCGAGGTGAGTATACAGAAAGGC, the PBM binding z-score was 3.53.

The sequence GCGACTGGGGCATCAGCAGGTTAACATAACTTAA registered a PBM binding z-score of 0.126. With TCTTGTAGATCAGCAGGTTAATAAAGCTGGCCAA, the PBM binding z-score worked out at 0.526. The value for ATCTCTAGGTGACAAGTTCAGTGAAAGAGAGGAC was 1.63; that for GCTAGCAGGCCATTTGGTTCACTCAATGACGGGC was 1.28. Regarding GCAGAGAGGTGAAACGCAGGTAACTCAGGGTGGC, the PBM binding z-score was 0.186.

Take TCTTGTGGATCAAGCAGGTTAAGAAAGCCTGAGT: the PBM binding z-score amounted to 0.403.

As for GCTAGTTGGTCAGTAAAAGGTCACGCACCGGTCG, the PBM binding z-score stood at 4.36. In turn, CGTCCAATGTCAAGGTCAGTGAAAGAGACTCGAA yielded a PBM binding z-score of 2.08. GCTAGCTGGCCATTTGGGTCACTCAATGACGGGC displayed a PBM binding z-score of -0.155. As for GCGACTGGGGCAAAGCAGGTAACCATAAGGTTGG, the PBM binding z-score is -0.313.
